# Screens (PubChem)
# Shown are actives, neighbours in structure and some others; about 1.2% of the full set was active somewhere.
# KAT2A inh: inhibitors of human GCN5L2 histone acetyltransferase. Q92830. GCN5L2 HAT assay, ThioGlo1 CoA-SH fluorescence. Potency, µM (doses to about 58.9 µM), for the others: at the highest dose activity change, negative = inhibition, most hits filed as inhibitors. 390,000 tested, 0.21% active; note: potency is the fitted concentration of half-maximal effect
#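 Enzyme at 20nM final was mixed with library compounds for 15 min at room temperature. Peptide H3(1-25) at 75uM, acetyl-CoA at 70uM and ThioGlo1 at 50uM were then added. Plates were read immediately and after 20 min (Ex340nm/Em540nm).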
# PI4K2A inh: PI4K2A (human) kinase inhibition | AID 1346378 | 420,000 tested, 0.13% active | Q9BTU6 | activity change, negative = inhibition, % at 76.9 µM | purified PI4K2A, ADP-Glo luminescence, 1 h; hits give low values; in the data active = activity change below about -50%; inconclusive = mostly about -30% to -49%;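 note: -100% = wells without enzyme as full effect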
#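 In this quantitative HTS, ADP production by PI4K2A was quantified luminescently after 1 h at ambient temperature; 100 microM adenosine served as plate-quality control.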
# GoLoco inh red: RGS12 GoLoco-Gai1 interaction inhibition; Potency, µM (series often up to 61.6 µM), inactives show top-dose activity, negative = inhibition, most hits filed as inhibitors; 230,000 tested, 0.44% active; Gai1:RGS12 GoLoco peptide FP, rhodamine, 10 min; P63096; active = well fitted inhibition curve with a large enough effect, not every such curve was filed as active; inactive = no such curve, though single readings can be large or run the other way; note: potency is the fitted concentration of half-maximal effect; nearly all actives have a fitted effect of over 30% in size
# PGK inhibitor: T. brucei PGK inhibition | PGK/GAPDH coupled, Kinase-Glo luminescence, 60 min | Potency, µM (series often up to 57.5 µM), without a hit: at the top dose activity change, negative = inhibition, usual class: inhibitors | AID 602233 | P07378 | 380,000 tested, 0.043% active; note: potency is the fitted concentration of half-maximal effect; nearly all actives have a fitted effect of over 60% in size
# Target sequence (P07378 whole entry, looked up): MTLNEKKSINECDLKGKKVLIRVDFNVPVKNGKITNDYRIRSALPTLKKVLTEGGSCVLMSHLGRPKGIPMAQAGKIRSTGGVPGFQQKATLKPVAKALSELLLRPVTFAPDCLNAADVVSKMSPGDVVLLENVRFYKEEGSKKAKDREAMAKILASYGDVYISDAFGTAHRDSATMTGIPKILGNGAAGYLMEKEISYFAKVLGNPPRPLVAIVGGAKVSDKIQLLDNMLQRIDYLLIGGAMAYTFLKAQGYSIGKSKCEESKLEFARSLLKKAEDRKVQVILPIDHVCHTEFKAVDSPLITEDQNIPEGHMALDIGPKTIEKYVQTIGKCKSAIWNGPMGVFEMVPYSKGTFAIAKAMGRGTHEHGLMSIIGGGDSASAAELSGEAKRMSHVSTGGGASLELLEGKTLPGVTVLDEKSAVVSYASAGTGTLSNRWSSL
#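 Luminescent ATP detection (Kinase-Glo Plus) follows a 60-minute room-temperature incubation, with wells lacking PGK as controls. Buffer: 100 mM TEA (pH 7.6), 5 mM MgCl2, 0.01% Tween-20. Coupling enzyme GAPDH (100 nM final) supplies unstable 1,3-BPG in-well.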
# PI5P4Ka inh: inhibitors of human PI5P4K alpha; P48426; PI5P4Kalpha enzyme, ADP-Glo luminescence, 60 min; hits give low values; max response, %; 330,000 tested, 1.2% active; AID 652105; active = max response of -50% or lower; inconclusive = between -30% and -50%; inactive = -30% or higher; note: value at the top dose of about 77 µM
#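 Controls without substrate or without enzyme flank wells where PI5P4Kalpha converts substrate using 5 microM ATP (final). Incubation lasts 60 minutes at room temperature; ADP formed is read by ADP-Glo luminescence.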
# Pin1 inhibitor: blocks the human prolyl isomerase Pin1; Q13526; Pin1 FP peptide displacement, HiFluor488, 10 min; Potency, µM (titrated, usually from 115 µM), without a hit: top-dose activity, negative = inhibition, usual class: inhibitors; 390,000 tested, 0.009% active; AID 504891; active = well fitted inhibition curve with a large enough effect in the polarisation, with a control signal flat, not every such curve was filed as active; inconclusive = small, poorly fitted or top-dose-only effect, or effect the other way, or a change in a side signal; inactive = no such curve, though single readings can be large or run the other way; the % refers to the polarisation; note: potency is the fitted concentration of half-maximal effect
# Target sequence (Q13526 whole entry, looked up): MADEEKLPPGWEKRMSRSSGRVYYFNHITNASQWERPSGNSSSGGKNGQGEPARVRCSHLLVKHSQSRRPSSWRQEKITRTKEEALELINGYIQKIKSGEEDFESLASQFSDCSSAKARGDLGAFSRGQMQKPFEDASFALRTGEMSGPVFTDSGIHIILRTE
# Numbers without * were called inactive; i = inactive; u = inconclusive; x = no result given; [ ] = another dose, or the depositor's remark. Unless noted, calls come from the whole dose curve; as a rule, active = well fitted curve in the direction sought with a large enough effect; inconclusive = small, poorly fitted or top-dose-only effect, or another doubt; inactive = no such curve, though single readings can be large; an effect the other way counts as inactive or inconclusive. Unless noted, % is set by controls: 0 for no effect and ±100 for the full control effect.
SMILES,KAT2A inh,PI4K2A inh,GoLoco inh red,PGK inhibitor,PI5P4Ka inh,Pin1 inhibitor
CCc1cccc2c(C(=O)CCl)c[nH]c12,3.8%,2.8,x,-3.8%,8.0,-0.4%
CCN1C(=O)/C(=C\c2ccc(-c3ccc([N+](=O)[O-])cc3OC)o2)SC1=Nc1cccc(C(=O)O)c1,-3.0%,-19.8,13.6%,-14.5%,-50.2*,x
CSc1nnc2c(n1)c(C)nn2-c1cccc(C)c1,-6.6%,-1.5,4.6%,8.0%,0.1,1.2%
CC1(C)OC(=O)C(=Cc2ccc(-c3ccc(S(N)(=O)=O)cc3)o2)C(=O)O1,u,-17.2,-2.8%,-9.0%,-58.8*,-10.9%
COc1ccc(C)cc1NS(=O)(=O)c1ccc2c(c1)oc(=O)n2C,-0.1%,2.4,x,i,2.1,-2.0%
Cc1ccccc1OCc1cc(=O)n2c(-c3ccccc3)csc2n1,1.2%,-2.3,x,1.1%,x,17.0%
O=S1(=O)c2ccccc2C(O)(c2ccccc2)c2ccccc21,x,4.0,x,10.8%,0.2,8.7%
COc1ccc(C(=O)OCC(=O)Nc2cccc(C(C)=O)c2)c(OC)c1OC,-0.9%,-3.2,x,-6.4%,0.9,15.3%
O=C1C(=O)C(Cl)=C(Cl)C(Cl)=C1Cl,x,-29.4,x,x,-54.1*,x
COc1cc(C2c3c([nH]c(=O)[nH]c3=O)Nc3ccc4ccccc4c32)cc(OC)c1OC (stereo unspecified),-7.3%,-60.1*,-0.2%,u,-20.6,x
Cc1csc(N=Nc2ccc(N(C)C)cc2)[n+]1[O-],x,-79.0*,x,15.8µM*,-55.5*,x
COc1ccc(OC)c(C(=O)c2ccc(C(=O)N3CCCCC3)cc2)c1,-6.3%,4.2,7.8%,-1.4%,x,3.9%
Cc1ccccc1NC(=O)CSc1nnc(-c2ccco2)n1N,-3.8%,0.9,x,-7.4%,-6.3,-7.7%
CCOc1cc(/C=C\c2nc(O)c([N+](=O)[O-])c(=O)[nH]2)ccc1OC(C)C,-11.5%,-4.4,x,-3.9%,-2.7,-4.3%
Cc1ccc(-c2nn3c(C)nnc3s2)cc1NC(=O)c1ccc(-c2ccc(Cl)cc2Cl)o1,-2.0%,5.5,189.6%,-7.8%,x,238.6%
N#Cc1cccc(N=c2ssnc2Cl)c1,6.31µM*,-3.4,-22.9%,-9.3%,-76.9*,-2.4%
COc1cc(-c2cnc3c(NC=O)cc(-c4cccc(NC(C)=O)c4)cn23)cc(OC)c1OC,x,-9.0,x,x,-60.5*,x
Cc1c(-c2ccccc2)c(=O)oc2c(CN3CCCC3)c(O)ccc12,35.5µM*,1.7,x,i,x,4.6%
CCOC(=O)Cc1csc(NC(=O)c2ccc(N3CCOCC3)cc2[N+](=O)[O-])n1,1.8%,-1.5,x,-6.0%,-21.5,-16.8%
CO/N=C/NC(=O)c1ccc([N+](=O)[O-])c(CS(=O)(=O)c2ccc(Cl)cc2)c1,-10.6%,-3.8,2.2%,0.0%,-50.4*,-0.8%
O=c1c2cc(-c3ccccc3)sc2nc2n1CCC2,-2.9%,x,-0.1%,x,x,x
O=C(/C(=N/N=C/c1ccc(O)c(O)c1O)c1ccccc1)c1ccccc1,-29.4%,-6.1,7.5%,-3.9%,-65.4*,-10.0%
COc1ccc(OC)c(-c2cc(C(=O)Nc3c(C)nn(Cc4ccccc4)c3C)no2)c1,-5.8%,-53.8*,-8.6%,1.7%,x,2.0%
O=C(Nc1cccc(Cl)c1)N1CCOCC1,-4.5%,4.8,x,6.7%,-0.6,-1.5%
Cc1ccc(/C=C/C(=O)N2CCc3ccccc32)o1,-18.8%,-16.6,-4.0%,-14.5%,-74.6*,u
SMILES,KAT2A inh,PI4K2A inh,GoLoco inh red,PGK inhibitor,PI5P4Ka inh,Pin1 inhibitor
Nc1cc(Cl)ccc1N1CCCCC1,25.5%,4.4,13.4%,-0.6%,1.1,1.4%
O=C(Cc1cc(=O)[nH][nH]1)N/N=C/C=C/c1ccccc1,-12.2%,-26.4,-1.4%,i,-60.5*,u
COC(=O)C1Sc2[nH]c(=O)sc2C2c3ccccc3OC(=O)C12 (stereo unspecified),4.3%,1.3,-10.5%,-2.4%,-2.5,-0.2%
CC1CCCN(C(=O)C(C)Nc2cc(Cl)ccc2N2CCOCC2)C1 (stereo unspecified),-4.5%,-6.0,157.1%,-2.9%,-0.4,0.2%
Cc1ccc(S(=O)(=O)N2CCN(C(=O)/C=C/c3ccco3)CC2)cc1,2.6%,0.0,-13.4%,-17.8%,-3.4,-3.7%
CSc1ccccc1C(=O)N1CCC(n2nccc2NC(=O)C(C)(C)C)CC1,1.1%,-2.8,x,0.4%,-3.6,-4.2%
CC(C)n1c(SCC(=O)Nc2nncs2)nnc1-c1ccco1,u,-2.6,x,-25.2%,-74.2*,u
COc1ccc(C(=O)C[N+]2(C)CCOCC2)cc1,-5.9%[0.501 µM],-2.7,7.08µM*,3.6%[11.5 µM],x,5.3%
CCOCCCNC(=O)/C(C#N)=C/c1cc(OC)c(O)c([N+](=O)[O-])c1,-12.3%,-7.4,8.6%,-0.2%,-63.8*,-5.5%
N=C(N)c1ccc(N=Nc2c(O)ccc3c2[nH]c2ccccc23)cc1,x,-8.6,7.3%[14.2 µM],-10.9%,-71.0*,u
Cc1nc2ccccc2n2c(O)c(CC(=O)O)cc12,-28.8%,-5.7,12.6µM*,-11.7%,x,u
COc1ccccc1-c1nn2c(-c3ccco3)nnc2s1,-20.8%,-4.5,9.3%,-5.4%,x,u
CC(C)n1c(CNC(=O)c2ccccc2F)nnc1SCC(=O)NC1CCCCC1,x,-3.0,x,i,-71.4*,0.8%
O=C(N/N=C/C=C\c1ccco1)c1ccccn1,-23.6%,-10.2,-1.2%,-24.1%,-54.9*,x
